Here are results for 5 compounds from PubChem BioAssay AID743313 (Broad Institute, 2014).

The structures appear in SMILES notation. Active and inactive are the calls of the source.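 Rule for the calls: active = cell killing with a fitted half-maximal concentration no more than twice the top valid dose used; inconclusive = flat curve with a moderate signal drop, or poor fit; inactive = the rest.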

The nature of the assay: HepG2 cell cytotoxicity, dose response, cytotoxicity control, plate reader, dry powder, set 7 (AID 743313).

As for `Cc1ccccc1OCCn1c(=S)[nH]c2ccccc21`, the result was inactive.

As to `Cc1ccc(C(C)C)c(OCCn2c(=S)[nH]c3ccc(Cl)cc32)c1`, the outcome was inactive.

Take `Cc1cccc(OCCn2c(=S)[nH]c3ccccc32)c1`: the result was inactive.

For `Cc1cccc(OCCn2c(=S)[nH]c3ccc(C(F)(F)F)cc32)c1`, the call was inactive.

Consider `Cc1ccc(C(C)C)c(OCCn2c(=S)[nH]c3ccccc32)c1`, for which the outcome was inactive.
